hgDAF12 agonist = hgDAF-12 agonism, primary luciferase screen. activation, % at 6.8 µM. HEK293 GAL4-hgDAF12 UAS-luciferase reporter, agonist luminescence; normalized to butyrate control. AID 687014. actives 1.8% (n = 370,000);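 active means activation above a cutoff set at the mean of all screened compounds plus 3 SD, cut at about 10% in these data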;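 further: 0% = DMSO wells and 100% = sodium butyrate wells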
PolyA inhibitor = inhibitors of polyadenylation in S. cerevisiae; activity score, % at 12 µM; actives 0.02% (n = 300,000); AID 1875; S. cerevisiae SKY197-pL101 polyadenylation reporter, beta-gal luminescence; efflux-impaired pdr1/pdr3 knockout yeast; score 100 = 6 SD above DMSO;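 active means lowest replicate activity score at least 50, where 100 means six control SD above control mean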;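 further: yeast exposed to compound for 9 h at 30 °C; higher score means more reporter readthrough which indicates perturbed polyadenylation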
DAX1 inh-1 = inhibits human nuclear receptor DAX1; P51843; HEK293 Gal4-DAX1 luciferase reporter, luminescence; inhibition, % at 6.75 µM; actives 0.99% (n = 340,000); AID 504766;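 active means inhibition above the mean over all tested compounds plus 3 SD, cut at about 4.2% in these data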;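 further: 0% = DAX1-transfected cells with DMSO and 100% = empty-vector control cells with DMSO; inhibition shows as a rise in luminescence from relieved DAX1 repression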
DAX1 inh-2 = inhibitors of DAX1 repression of SF-1 activated StAR promoter | HEK293T StAR-luciferase reporter, SF-1/DAX-1 repression relief | actives 1.1% (n = 370,000) | inhibition, % at 6.8 µM | AID 652010;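 active means inhibition above the mean over all tested compounds plus 3 SD, cut at about 3.6% in these data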;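 further: 0% = DAX-1 cells with DMSO and 100% = cells lacking DAX-1 with DMSO; higher inhibition means more luminescence from relief of DAX-1 repression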
hcDAF12 agonist = activates DAF-12 receptor from parasite H. contortus; HEK293 hcDAF-12 lit1-tk-luc reporter, luminescence; 0% DMSO, 100% Δ7-dafachronic acid; activation, % at 6.8 µM; actives 1.4% (n = 370,000); AID 652067;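 active means activation above the mean of all tested compounds plus 3 SD, cut at about 5.5% in these data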;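 further: 100% = response to 3 µM Δ7-dafachronic acid high control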
ssDAF-12 act = S. stercoralis DAF-12 activation, primary screen; activation, % at 6.8 µM; actives 1% (n = 370,000); AID 652126; HEK293 ssDAF-12/GRIP1 lit1-tk-luc reporter, luminescence; % of 3 µM dafachronic acid response;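 active means activation above the mean over all tested compounds plus 3 SD, cut at about 0.9% in these data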;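 further: 0% = DMSO-only wells and 100% = 3 µM delta7-dafachronic acid wells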
hgDAF12 conf = hgDAF-12 agonism, confirmation assay | shares compounds with hgDAF12 agonist | HEK293 GAL4-hgDAF12 luciferase reporter, agonist mode; percent of butyrate response | activation, % at 6.8 µM | actives 80% (n = 3,300) | AID 743050;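 active means mean activation over triplicate wells above the hit cutoff derived from the earlier primary screen, cut at about 11% in these data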;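 further: 0% = DMSO low control and 100% = 2 mM sodium butyrate high control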
LXRb DAF12 ctr = counter-screen for DAF-12 agonists: agonists of human LXR-beta | shares compounds with hgDAF12 agonist | HEK293 Gal4-LXR luciferase reporter, 24 h | activation, % at 6.8 µM | 3,300 tested, under 10 active | AID 743051;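 active means mean activation of the triplicate above a set limit carried over from the primary screen, none filed active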
Target sequence (P55055 whole entry, looked up, the tested form may be a part): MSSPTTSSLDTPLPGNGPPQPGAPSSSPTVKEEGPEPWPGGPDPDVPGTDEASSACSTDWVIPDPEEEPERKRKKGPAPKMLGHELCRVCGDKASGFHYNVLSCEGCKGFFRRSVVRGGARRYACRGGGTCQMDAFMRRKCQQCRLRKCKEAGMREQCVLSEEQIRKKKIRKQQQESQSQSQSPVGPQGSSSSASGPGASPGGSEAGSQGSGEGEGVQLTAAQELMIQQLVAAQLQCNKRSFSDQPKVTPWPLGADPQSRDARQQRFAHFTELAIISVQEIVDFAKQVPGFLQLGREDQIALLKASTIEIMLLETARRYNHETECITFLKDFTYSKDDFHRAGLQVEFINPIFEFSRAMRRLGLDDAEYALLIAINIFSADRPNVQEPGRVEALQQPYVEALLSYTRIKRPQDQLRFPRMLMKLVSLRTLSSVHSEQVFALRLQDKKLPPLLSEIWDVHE
* hit, by the source's call; nt = no result given. Shown are actives, neighbours in structure and some others; about 4.1% of the full set was active somewhere.

SMILES	hgDAF12 agonist	PolyA inhibitor	DAX1 inh-1	DAX1 inh-2	hcDAF12 agonist	ssDAF-12 act	hgDAF12 conf	LXRb DAF12 ctr
O=C(c1cc(-c2ccc(O)cc2)on1)N1CCCC1	15*	5	2	3	5	1	13*	1
COc1ccc(NC(=O)c2ccccc2NC(=O)C2CCCCC2C(=O)O)cc1 (centres undefined)	14*	nt	3	2	5	0	3	0
CCOc1cc(C(=O)Nc2cc(C)on2)cc(OCC)c1OCC	-2	-17	-2	-1	-2	-1	nt	nt
Cc1cc(C)nc(-n2nc(C)c(Sc3ccc(F)cc3)c2N)n1	13*	-17	0	3	3	0	15*	1
CCCNc1ncnc2nc[nH]c12	0	-5	-1	1	2	-1	nt	nt
O=C(N/N=C/c1ccc2c(c1)OCO2)c1cccnc1	5	4	1	0	0	0	nt	nt
O=C(Nc1nc2cc3c(cc2s1)OCO3)c1ccco1	19*	-15	-5	4	5	0	9	1
[O-]/[N+](=C\C=C\c1ccccc1)c1ccccc1	14*	18	3	1	4	0	14*	0
COC(=O)c1cnc(SCC(=O)c2ccccc2)n1C	15*	-8	4	2	6.1*	0	14*	1
O=C(CNC(=O)c1ccc(-c2ccccc2)cc1)OCc1ccc(Br)cc1	13*	-5	0	0	2	0	6	0
COc1ccc(C(=O)c2coc3ccc(O)cc23)cc1	16*	-18	2	3	5	1	20*	1
CCCN1C(=O)c2cc(C(=O)NC3CCCCCC3)ccc2C1O (centres undefined)	18*	14	2	3.8*	3	0	14*	1
COC(=O)Cc1nnn2c1[C@H](C)[C@@H](OC)c1ccc(C(F)(F)F)cc1-2	-1	nt	nt	0	-1	-1	nt	nt
Cc1ccc(C2=N/C(=C\N3CCCCC3)C(=O)O2)cc1	14*	4	3	2	6.4*	0	9	1
CCNC(=O)c1sc2cc(C)ccc2c1Cl	15*	-8	1	1	3	0	10	0
COc1cccc(C(=O)Nc2ccc(C(F)(F)F)n(C)c2=O)c1	18*	-4	2	2	6.3*	-1	14*	1
Cc1ccnc(NC(=O)C2COc3ccccc3O2)c1 (centres undefined)	14*	-11	3	3.8*	3	0	17*	1
C[C@H](O)[C@@H]1C(=O)N2CCc3c([nH]c4c(-c5ccccc5)cccc34)[C@@H]2C[C@@H]1N(C)C(=O)/C=C/c1ccccc1	0	nt	nt	-1	-1	-1	nt	nt
Cc1ccc(NC(=O)N(C2=NCC(C)S2)c2ccccc2)cc1 (centres undefined)	7	14	2	1	1	-1	nt	nt
O=C(NCCN1CCOCC1)c1ccc2c(c1)N(Cc1cccc(F)c1)C(=O)c1ccccc1S2	-4	1	-1	0	-1	-1	nt	nt
Cc1ccc(NC(=O)CN(C)C(=O)c2cc(S(=O)(=O)N(C)C)ccc2N2CCCC2)cc1	-2	11	0	1	0	-1	nt	nt
CN(CC(=O)Nc1ccccc1)CC(=O)Nc1ccc(F)cc1	2	10	1	-1	0	-1	nt	nt
Fc1ccc(Cn2ccc3ccc(-c4ccc5ccn(Cc6ccc(F)cc6F)c5c4)cc32)c(F)c1	2	nt	nt	0	1	-1	nt	nt
Cc1ccc(-n2c(SCC(N)=O)nnc2-c2ccco2)cc1	-1	13	1	-1	0	-2	nt	nt
O=C(NC(=S)Nc1ccc(N2CCOCC2)cc1)c1ccco1	16*	1	0	2	3	-1	10	0
N#Cc1c(NC(=O)c2cnccn2)sc2c1CCCC2	14*	-5	2	-1	4	-1	13*	0

High-throughput results: PubChem, several laboratories
